{"source": "the OligoGym collection", "test_in_all_cases": "pooled miR-30 sensor sort-seq; sequence = guide strand", "conditions_in_all_cases": "shRNA", "key": {"[1]": {"target": "FGF1"}, "[2]": {"target": "FGF23"}, "[3]": {"target": "FGA"}, "[4]": {"target": "FHOD1"}, "[5]": {"target": "FGFR1"}, "[6]": {"target": "FH"}}, "data": [{"sequence": "TTGCTTTCTGGCCATAGTGAGT", "values": [{"measurement": "sensor-assay potency score (higher = more potent)", "setting": "[1]", "value": -1.34}]}, {"sequence": "TGGATCTGCAGGTGGTAGCTGT", "values": [{"measurement": "sensor-assay potency score (higher = more potent)", "setting": "[2]", "value": -0.923}]}, {"sequence": "TATCTTCTGCTCATCACACCTG", "values": [{"measurement": "sensor-assay potency score (higher = more potent)", "setting": "[2]", "value": 0.064}]}, {"sequence": "TTTGCAGCTCCCATTCTTCTTG", "values": [{"measurement": "sensor-assay potency score (higher = more potent)", "setting": "[1]", "value": -0.462}]}, {"sequence": "TTCTCTGCATGCTTCTTGGATA", "values": [{"measurement": "sensor-assay potency score (higher = more potent)", "setting": "[1]", "value": -0.722}]}, {"sequence": "TTCTTGTGGATCTGCAGGTGGT", "values": [{"measurement": "sensor-assay potency score (higher = more potent)", "setting": "[2]", "value": -1.08}]}, {"sequence": "TAAAATTCAGTGATCCATCCAT", "values": [{"measurement": "sensor-assay potency score (higher = more potent)", "setting": "[3]", "value": 0.455}]}, {"sequence": "AACAAGATTGCTTTCTGGCCAT", "values": [{"measurement": "sensor-assay potency score (higher = more potent)", "setting": "[1]", "value": -0.264}]}, {"sequence": "AACATTTTTCTGCAGAAGCTGG", "values": [{"measurement": "sensor-assay potency score (higher = more potent)", "setting": "[3]", "value": -0.95}]}, {"sequence": "AGGCAGATTAAACTTCTCGGTC", "values": [{"measurement": "sensor-assay potency score (higher = more potent)", "setting": "[1]", "value": -1.58}]}, {"sequence": "TAAACTTCTCGGTCAGGGCTGT", "values": [{"measurement": "sensor-assay potency score (higher = more potent)", "setting": "[1]", "value": 0.184}]}, {"sequence": "TTAAACTTCTCGGTCAGGGCTG", "values": [{"measurement": "sensor-assay potency score (higher = more potent)", "setting": "[1]", "value": -0.0976}]}, {"sequence": "TCTGATCTGATCATCAGGGCAC", "values": [{"measurement": "sensor-assay potency score (higher = more potent)", "setting": "[2]", "value": 0.338}]}, {"sequence": "TTTCTGGCCATAGTGAGTCCGA", "values": [{"measurement": "sensor-assay potency score (higher = more potent)", "setting": "[1]", "value": -0.918}]}, {"sequence": "TAGTGAGTCCGAGGACCGCGTT", "values": [{"measurement": "sensor-assay potency score (higher = more potent)", "setting": "[1]", "value": -1.55}]}, {"sequence": "TGGAACCTGCAGTTCTCCGGGT", "values": [{"measurement": "sensor-assay potency score (higher = more potent)", "setting": "[2]", "value": -0.566}]}, {"sequence": "TTGGATATATAGGTGTTGTAAT", "values": [{"measurement": "sensor-assay potency score (higher = more potent)", "setting": "[1]", "value": -0.998}]}, {"sequence": "AATGTTGCCTCTGAAATCCATG", "values": [{"measurement": "sensor-assay potency score (higher = more potent)", "setting": "[2]", "value": -1.53}]}, {"sequence": "ATCCTCTGATCTGATCATCAGG", "values": [{"measurement": "sensor-assay potency score (higher = more potent)", "setting": "[2]", "value": -1.39}]}, {"sequence": "TTTCTCTCCACTTCTCTAGCAA", "values": [{"measurement": "sensor-assay potency score (higher = more potent)", "setting": "[3]", "value": 0.384}]}, {"sequence": "TTCTTCTCTGCATGCTTCTTGG", "values": [{"measurement": "sensor-assay potency score (higher = more potent)", "setting": "[1]", "value": -0.847}]}, {"sequence": "TTCCAGGAACAAACATTCCTCA", "values": [{"measurement": "sensor-assay potency score (higher = more potent)", "setting": "[1]", "value": -0.434}]}, {"sequence": "TTGGAACCTGCAGTTCTCCGGG", "values": [{"measurement": "sensor-assay potency score (higher = more potent)", "setting": "[2]", "value": 0.14}]}, {"sequence": "TTGCAGCTCCCATTCTTCTTGA", "values": [{"measurement": "sensor-assay potency score (higher = more potent)", "setting": "[1]", "value": -1.07}]}, {"sequence": "TCATTTGGTGTCTGTGAGCCGT", "values": [{"measurement": "sensor-assay potency score (higher = more potent)", "setting": "[1]", "value": -0.0568}]}, {"sequence": "TGAATGTGCTGGTCGCTCCTGT", "values": [{"measurement": "sensor-assay potency score (higher = more potent)", "setting": "[1]", "value": -0.0696}]}, {"sequence": "TAATGGGTCACTGGCCATCGGG", "values": [{"measurement": "sensor-assay potency score (higher = more potent)", "setting": "[2]", "value": -1.63}]}, {"sequence": "TTTCCAGGAACAAACATTCCTC", "values": [{"measurement": "sensor-assay potency score (higher = more potent)", "setting": "[1]", "value": -0.373}]}, {"sequence": "TTGGGCTTCTTGTAATTCCCTG", "values": [{"measurement": "sensor-assay potency score (higher = more potent)", "setting": "[1]", "value": -0.211}]}, {"sequence": "ATTTGGTGTCTGTGAGCCGTAT", "values": [{"measurement": "sensor-assay potency score (higher = more potent)", "setting": "[1]", "value": -0.909}]}, {"sequence": "TTCTTGGATATATAGGTGTTGT", "values": [{"measurement": "sensor-assay potency score (higher = more potent)", "setting": "[1]", "value": -1.22}]}, {"sequence": "TCTGGCCATAGTGAGTCCGAGG", "values": [{"measurement": "sensor-assay potency score (higher = more potent)", "setting": "[1]", "value": -1.16}]}, {"sequence": "TCCATGCAGAGGTATCTTCTGC", "values": [{"measurement": "sensor-assay potency score (higher = more potent)", "setting": "[2]", "value": -1.48}]}, {"sequence": "TTCTGCTCATCACACCTGTAAT", "values": [{"measurement": "sensor-assay potency score (higher = more potent)", "setting": "[2]", "value": -1.67}]}, {"sequence": "TTTGGTGTCTGTGAGCCGTATA", "values": [{"measurement": "sensor-assay potency score (higher = more potent)", "setting": "[1]", "value": -0.694}]}, {"sequence": "TTGCCTCTGAAATCCATGCAGA", "values": [{"measurement": "sensor-assay potency score (higher = more potent)", "setting": "[2]", "value": -1.09}]}, {"sequence": "TTGTAGATGCTCCTCTCGCTGG", "values": [{"measurement": "sensor-assay potency score (higher = more potent)", "setting": "[4]", "value": -0.582}]}, {"sequence": "TTTGTAGATGCTCCTCTCGCTG", "values": [{"measurement": "sensor-assay potency score (higher = more potent)", "setting": "[4]", "value": -1.11}]}, {"sequence": "TTGTAGACGATGACCGACCCCA", "values": [{"measurement": "sensor-assay potency score (higher = more potent)", "setting": "[5]", "value": -0.237}]}, {"sequence": "TTAAAGTTCATCGTAGATCTCA", "values": [{"measurement": "sensor-assay potency score (higher = more potent)", "setting": "[6]", "value": 0.281}]}, {"sequence": "TTTACTTGTTGAACATAACCAC", "values": [{"measurement": "sensor-assay potency score (higher = more potent)", "setting": "[6]", "value": 0.162}]}, {"sequence": "TTGTCTGAGTTCCTGATCCAGT", "values": [{"measurement": "sensor-assay potency score (higher = more potent)", "setting": "[6]", "value": -0.75}]}, {"sequence": "TTGTCTTTTTATAGTAGTCGAT", "values": [{"measurement": "sensor-assay potency score (higher = more potent)", "setting": "[5]", "value": -0.804}]}, {"sequence": "TTACATTCATATTTGTCTGAGT", "values": [{"measurement": "sensor-assay potency score (higher = more potent)", "setting": "[6]", "value": 0.037}]}, {"sequence": "TCATTCTCCACAATGCAGGTGT", "values": [{"measurement": "sensor-assay potency score (higher = more potent)", "setting": "[5]", "value": 0.557}]}, {"sequence": "TTACTGGGCTTGTCCATGCGGT", "values": [{"measurement": "sensor-assay potency score (higher = more potent)", "setting": "[5]", "value": -0.849}]}, {"sequence": "TCGTAGAGCACAAGCTGCGTGC", "values": [{"measurement": "sensor-assay potency score (higher = more potent)", "setting": "[4]", "value": -0.434}]}, {"sequence": "TTCTTCGATGTCTCCATCCTCC", "values": [{"measurement": "sensor-assay potency score (higher = more potent)", "setting": "[4]", "value": -0.285}]}, {"sequence": "TCATATTTGTCTGAGTTCCTGA", "values": [{"measurement": "sensor-assay potency score (higher = more potent)", "setting": "[6]", "value": 0.043}]}, {"sequence": "TTGCAGAGCACAATCCTCCAAC", "values": [{"measurement": "sensor-assay potency score (higher = more potent)", "setting": "[4]", "value": -0.554}]}, {"sequence": "TCTTAGACCTAGCACATCCTAG", "values": [{"measurement": "sensor-assay potency score (higher = more potent)", "setting": "[6]", "value": -0.529}]}, {"sequence": "TTGCATTAGCAATCTTTGGATC", "values": [{"measurement": "sensor-assay potency score (higher = more potent)", "setting": "[6]", "value": -0.818}]}, {"sequence": "TTTCCTTTAAGGTTGATCCATT", "values": [{"measurement": "sensor-assay potency score (higher = more potent)", "setting": "[6]", "value": -0.612}]}, {"sequence": "TTCTATTGCAGCAGCAATGTGC", "values": [{"measurement": "sensor-assay potency score (higher = more potent)", "setting": "[6]", "value": -0.565}]}, {"sequence": "TTTGCTATCTTCATCAGACTGC", "values": [{"measurement": "sensor-assay potency score (higher = more potent)", "setting": "[6]", "value": 0.482}]}, {"sequence": "TTCTACAAACACCAACAGCAGC", "values": [{"measurement": "sensor-assay potency score (higher = more potent)", "setting": "[4]", "value": -1.07}]}, {"sequence": "TGTAGCAGTATTCCAGCCCTGG", "values": [{"measurement": "sensor-assay potency score (higher = more potent)", "setting": "[5]", "value": -0.142}]}, {"sequence": "TTTCCTTTCAAACTTATCCGTT", "values": [{"measurement": "sensor-assay potency score (higher = more potent)", "setting": "[6]", "value": -0.472}]}, {"sequence": "TGGATCAAGACCATAATCCTGG", "values": [{"measurement": "sensor-assay potency score (higher = more potent)", "setting": "[6]", "value": 0.098}]}, {"sequence": "TACAAACACCAACAGCAGCTTC", "values": [{"measurement": "sensor-assay potency score (higher = more potent)", "setting": "[4]", "value": -0.751}]}]}
